# ± gives the standard deviation of the averaged measurements.
# System: CLZ3 (HCA2 human fibroblast dual HR-NHEJ reporter)
# Test: NHEJ repair efficiency (GFP+ cells) relative to control (log10 fold); higher = more non-homologous end joining
# Conditions: 5 µM; doxycycline 0.5 ug/mL
# 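Further: compound given one day ahead of doxycycline, which switches on I-SceI endonuclease to cut the chromosomally integrated reporter and create DSBs.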
row,Compound,NHEJ repair efficiency (log10)
1,OC[C@H]1O[C@H](OC[C@H]2O[C@@H](O[C@@H]3OC=C[C@H]4[C@H](O)[C@@H]5O[C@]5(CO)[C@@H]34)[C@H](O)[C@@H](O)[C@@H]2O)[C@H](O)[C@@H](O)[C@H]1O [Rehmannioside A],0.0412
2,O=C(/C=C/C=C/c1ccc2c(c1)OCO2)N1CCCCC1 [Piperine],0.0542
3,O=C(O)Cc1c(C=CC(=O)OC(Cc2ccc(O)c(O)c2)C(=O)O)ccc(O)c1O (centres undefined) [Salvianolic Acid D],-0.0658
4,COc1cc(C(=O)O)cc(OC)c1O [Syringic acid],-0.0271
5,CC1(C)CC[C@]2(C(=O)O)[C@H](O)C[C@]3(C)C(=CC[C@@H]4[C@@]5(C)CC[C@H](O)C(C)(C)[C@@H]5CC[C@]43C)[C@H]2C1 [Echinocystic acid],-0.117
6,O=c1cc(-c2ccc(O)cc2)oc2cc(O)c(O)c(O)c12 [Scutellarein],-0.103
7,COc1ccc(C[C@H]2COC(=O)[C@@H]2Cc2ccc(O[C@@H]3O[C@H](CO)[C@@H](O)[C@H](O)[C@H]3O)c(OC)c2)cc1OC [Arctiin],-0.18724 ± 8.6e-05
8,COc1c(O[C@@H]2O[C@H](CO)[C@@H](O)[C@H](O)[C@H]2O)cc2occ(-c3ccc(O)cc3)c(=O)c2c1O [Tectoridin],0.116
9,CC1(C)O[C@H]2CC(=O)OC[C@]23[C@H]2CC[C@@]4(C)[C@H](c5ccoc5)OC(=O)[C@H]5O[C@]54[C@]2(C)C(=O)C[C@@H]13 [Limonin],0.0392
10,COc1ccc(-c2oc3c(CC=C(C)C)c(O[C@@H]4O[C@H](CO)[C@@H](O)[C@H](O)[C@H]4O)cc(O)c3c(=O)c2O[C@@H]2O[C@@H](C)[C@H](O)[C@@H](O)[C@H]2O[C@@H]2OC[C@@H](O)[C@H](O)[C@H]2O)cc1 [Epimedin B],-0.0634
11,CC(/C=C/C=C(\C)C(=O)O[C@@H]1O[C@H](CO[C@@H]2O[C@H](CO)[C@@H](O)[C@H](O)[C@H]2O)[C@@H](O)[C@H](O)[C@H]1O)=C\C=C\C=C(C)\C=C\C=C(/C)C(=O)O[C@@H]1O[C@H](CO[C@@H]2O[C@H](CO)[C@@H](O)[C@H](O)[C@H]2O)[C@@H](O)[C@H](O)[C@H]1O [Crocin I],0.0171
12,O=c1c(O)cc([C@H]2Oc3cc(O)cc(O)c3C[C@H]2O)cc2c([C@H]3Oc4cc(O)cc(O)c4C[C@H]3O)cc(O)c(O)c12 [Theaflavin],0.0294
13,COC(=O)C1=CO[C@@H](O[C@@H]2O[C@H](CO)[C@@H](O)[C@H](O)[C@H]2O)[C@@H]2C(CO)=CC[C@H]12 [Geniposide],-0.0355
14,COc1ccc(/C=C/C(=O)O)cc1O [Isoferulic acid],0.104
15,C/C=C1/[C@H](O[C@@H]2O[C@H](CO)[C@@H](O)[C@H](O)[C@H]2O)OC=C(C(=O)OC)[C@H]1CC(=O)OCCc1ccc(O)c(O)c1 [Oleuropein],0.0183
16,CCCCC[C@H](O)CC(=O)CCc1ccc(O)c(OC)c1 [6-Gingerol],-0.0809
17,C[C@@H]1CC[C@@]2(OC1)O[C@H]1C[C@H]3[C@@H]4CC[C@H]5C[C@@H](O)CC[C@]5(C)[C@H]4CC[C@]3(C)[C@H]1[C@@H]2C [Tigogenin],0.0196
18,COc1cc(-c2cc(=O)c3c(O)c(OC)c(O)cc3o2)ccc1O [Jaceosidin],-0.028
19,CC[C@@H]1[C@H]2CCCCN3[C@H]2[C@H](C[C@H]3[C@@H]2C[C@H](C)C(=O)O2)[C@@H]2[C@H]1OC(=O)[C@H]2C [Tuberostemonine],0.233
20,"O=C(O)c1ccc(O)c(O)c1 [3,4-Dihydroxybenzoic acid]",0.00743
21,Oc1ccc2c(c1)OC[C@]1(O)Cc3cc(O)c(O)cc3[C@H]21 [Brazilin],-0.0322
22,COC(=O)c1ccc(O)cc1 [Methylparaben],0.0529
23,CC(C)(O)CCc1c(O)cc(O)c2c(=O)c(O)c(-c3ccc(O)cc3)oc12 [Noricaritin],-0.112
24,C[C@@H](CC[C@@]1(O)O[C@H]2C[C@H]3[C@@H]4CC[C@@H]5C[C@@H](O[C@@H]6O[C@H](CO)[C@H](O)[C@H](O)[C@H]6O[C@@H]6O[C@H](CO)[C@@H](O)[C@H](O)[C@H]6O)CC[C@]5(C)[C@H]4CC[C@]3(C)[C@H]2[C@@H]1C)CO[C@@H]1O[C@H](CO)[C@@H](O)[C@H](O)[C@H]1O [Timosaponin b- II],0.192
25,OCC1=C[C@@H](O)[C@]2(O[C@@H]3O[C@H](CO)[C@@H](O)[C@H](O)[C@H]3O[C@@H]3O[C@H](CO)[C@@H](O)[C@H](O)[C@H]3O)C=CO[C@@H](O[C@@H]3O[C@H](CO)[C@@H](O)[C@H](O)[C@H]3O)[C@H]12 [Rehmannioside D],-0.165
26,COc1c2c(cc3c1-c1c(cc4c(c1OC)OCO4)C[C@H](C)[C@H](C)C3)OCO2 [Schisandrin C],-0.137
27,C=C1CC[C@@H]2[C@](C)(CO)[C@H](O)CC[C@@]2(C)[C@H]1C/C=C1\C=COC1=O [Dehydroandrographolide],0.015
28,COc1cc(OC)c2ccc(=O)oc2c1 [Citropten],0.137
29,C=CCc1ccc(O)c(-c2ccc(O)c(CC=C)c2)c1 [Honokiol],0.125

# — the supplement of paper PMC7380943
